aSyn UTR act = Activators via SNCA 5'UTR binding, MLPCN | AID 1814, 2009 | alpha-synuclein 5'UTR reporter, activators screen | 300,000 compounds, 7.1% hits | activity score, % (tested at 7.5 µM), hits read low; in the data active = activity score below about -60%
Each line names hits and unclear results; the compound was inactive in the other large screens. The list is a sample of the results.

Cc1ccc(OCC(=O)Nc2ccccc2[N+](=O)[O-])c(Br)c1	aSyn UTR act -207
CCSc1cnn(-c2ccccc2)c(=O)c1Cl	aSyn UTR act -92
CCOc1ccc(-c2nc(-c3ccncc3)no2)cc1OCC	aSyn UTR act -95
O=C(c1ccccc1)c1nnc(-c2ccccc2F)o1	aSyn UTR act -104
O=[N+]([O-])c1ccccc1N/N=C/c1cc2ccccc2nc1Cl	aSyn UTR act -205.9
Cc1ccc(C(=O)/C=C/c2ccccc2[N+](=O)[O-])cc1	aSyn UTR act -173
COc1cccc(-c2nnc(-c3ccc(C(F)(F)F)cc3)o2)c1OC	aSyn UTR act -125
O=C(CC(Nc1ccc(F)cc1)C(=O)O)c1ccccc1 (stereo not given)	aSyn UTR act -171
O=C(Nc1ccc(N2CCCC2)cc1)c1cccc(F)c1	aSyn UTR act -203
CC(=O)Nc1ccccc1OCC(=O)c1cc(C)n(Cc2cccs2)c1C	aSyn UTR act -150.1
CN(C)CCSc1nnc(-c2ccccc2)o1	aSyn UTR act -71
Clc1ccc(CSc2snnc2-c2ccccc2)c(Cl)c1	aSyn UTR act -121
O=C1c2ccccc2C(=O)C12OC2c1ccc(Cl)cc1 (stereo not given)	aSyn UTR act -72
Cc1ccc(NC(=O)Nc2ccnc(-c3cccnc3)n2)cc1	none
Cn1c(S(=O)(=O)Cc2ccc(Cl)cc2)nc2ccccc21	aSyn UTR act -65
O=C(Nc1ncccc1O)c1ccc(S(=O)(=O)Nc2ccccc2)cc1	aSyn UTR act active
CSc1ccc(NC(=O)Nc2cccn(Cc3ccccc3F)c2=O)cc1	aSyn UTR act -76
CSc1ncc(-c2ccc(Cl)cc2)[nH]1	aSyn UTR act -145
Cc1cc(/C=C2\Cc3ccccc3C2=O)c(C)n1-c1ccccc1	none
Nc1nc(-c2ccc3c(c2)OCCO3)cs1	aSyn UTR act -86
Cc1ccc2[nH]c3c(c2c1)CCc1cn[nH]c1-3	aSyn UTR act -62
COc1ccc(-c2cc3ccccc3[nH]2)cc1	aSyn UTR act -159
COc1ccc(C(=O)/C=C\c2ccc(NC(=O)c3cccs3)cc2)cc1	aSyn UTR act -129
Cn1cnc2c(N/N=C/c3cccs3)ncnc21	aSyn UTR act -67
COc1ccc2[nH]c(-c3cccc(F)c3)cc(=O)c2c1	none
O=C(c1ccccc1Oc1nnnn1-c1ccccc1)N1CCOCC1	aSyn UTR act -77
O=C(NCc1cccs1)c1nc2c(nnn2Cc2ccccc2Cl)c(=O)[nH]1	none
COc1ccc(NC(=O)NC(=O)c2ccccc2)cc1	aSyn UTR act -221
CC(=O)c1cnc2cc(-c3ccc(Cl)cc3)nn2c1C	aSyn UTR act -95
Cc1cc2oc(C(=O)Nc3nonc3C)c(C)c2cc1Cl	aSyn UTR act -88
C/C(=N\NC(=O)c1c(Cl)cnn1C)c1cccc(NC(=O)COc2ccccc2)c1	aSyn UTR act -88
COc1ccc(OCc2cc(C(=O)NCCc3ccccc3)no2)c(Cl)c1	aSyn UTR act -95.3
CCCc1nc(Nc2nc3ccccc3o2)nc(C)c1C(=O)OCC	aSyn UTR act -80
COc1cccc(/C=N/Nc2nnc3c(n2)[nH]c2ccccc23)c1OC	aSyn UTR act -84
CCc1ccc(NC(=S)NC(=O)CC(C)C)cc1	aSyn UTR act -154
CCN1CCN(C(=O)c2cc3c(-c4ccc(Cl)cc4)nn(C)c3s2)CC1	aSyn UTR act -68
CCCc1cc(C(=O)Nc2cc(Br)ccc2O)no1	aSyn UTR act -144.8
Cn1c(=O)c2c(nc(NCc3ccco3)n2C/C=C/c2ccccc2)n(C)c1=O	none
Cc1nc2c(-c3ccc(F)cc3)cnn2c(N)c1-c1ccc(F)cc1	aSyn UTR act -150
CN(C)/C=C/C(=O)c1ccc(-n2cccc2)cc1	aSyn UTR act -88.2
Cc1cc(C)c(NC(=O)NC(=O)c2cccc(F)c2)c(C)n1	aSyn UTR act -69
O=C(Nc1ccccn1)c1sc2cc([N+](=O)[O-])ccc2c1Cl	aSyn UTR act -161
O=C(c1cc(-c2cccc(O)c2)on1)N1CCCC1	aSyn UTR act -106
Cc1ccc(-c2ccc(SCC(=O)Nc3nonc3C)nn2)cc1	aSyn UTR act -87.0
Cc1ccc(C(=O)C[n+]2ccc(Cc3ccccc3)cc2)cc1	none
Cc1ccc(NC(=O)CCc2c(C)nn(-c3ccc(N4CCCCC4)nn3)c2C)cc1	aSyn UTR act -107
O=C(Nc1ccc(-c2nc3cccnc3s2)cc1)c1ccc(Cl)nc1	aSyn UTR act -151
Nc1nc(-c2ccc(Br)cc2)cs1	aSyn UTR act -98.8
COc1cccc(Nc2ncnc3ccccc23)c1	aSyn UTR act -122.6
COc1ccccc1NC(=O)Nc1ccc(-n2ccc(C(F)(F)F)n2)cc1	aSyn UTR act -212
CCOc1cc(/C=C2\SC(=S)N(Nc3ccccc3)C2=O)ccc1O	aSyn UTR act -165
COc1ccc(/C=C2/SC(=S)N(CC(=O)O)C2=O)cc1OCc1ccc(Cl)cc1	aSyn UTR act -131.6
Cc1ccc2c(CN3CCC(C)CC3)cc(=O)oc2c1C	aSyn UTR act -126
O=C(Oc1ccc(-c2cnc3ccccc3n2)cc1)c1cccc([N+](=O)[O-])c1	aSyn UTR act -183
Cc1nc(NC(C)C)c2cnn(CCc3ccccc3)c2n1	aSyn UTR act -133.3
CC(=O)CSc1nc2ccccc2o1	aSyn UTR act -75.0
